The record followed here is PubChem BioAssay (Tox21).

In assay [1] the target is Cytochrome P450 2C19 (Homo sapiens) (UniProt P33261). Nature of the assay: Cytochrome P450 Family 2 Subfamily C Member 19 (CYP2C19) small molecule antagonists: luciferase reporter qHTS assay (AID 1671197). Further: nearly all actives have a fitted effect of over 65% in size. Further: potency means the concentration at half of the fitted maximal effect. A digest of the protocol: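 Enzyme-substrate mix with proluciferin substrate (P450-Glo CYP2C19 system) preincubated with compounds 10 min at room temperature; NADPH regeneration solution added, 37C for 1 h; detection reagent stops reaction, luminescence read after 20 min. Ketoconazole positive control.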
Sequence of Cytochrome P450 2C19 (Homo sapiens) (P33261 whole entry, looked up): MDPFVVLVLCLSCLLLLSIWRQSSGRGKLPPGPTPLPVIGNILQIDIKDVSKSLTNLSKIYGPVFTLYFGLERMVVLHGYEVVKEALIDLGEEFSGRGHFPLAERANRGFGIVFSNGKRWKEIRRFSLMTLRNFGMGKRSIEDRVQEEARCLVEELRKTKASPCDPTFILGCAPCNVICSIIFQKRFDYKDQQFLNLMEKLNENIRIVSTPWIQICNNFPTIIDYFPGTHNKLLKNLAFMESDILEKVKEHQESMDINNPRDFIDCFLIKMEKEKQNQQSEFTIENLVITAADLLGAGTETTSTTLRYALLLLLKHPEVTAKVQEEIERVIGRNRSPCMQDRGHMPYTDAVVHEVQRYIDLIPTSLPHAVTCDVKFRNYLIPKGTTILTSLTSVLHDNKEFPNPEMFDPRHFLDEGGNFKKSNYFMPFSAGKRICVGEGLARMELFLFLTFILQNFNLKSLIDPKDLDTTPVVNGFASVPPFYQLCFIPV

The target in assay [2] is Cytochrome P450 2C9 (Homo sapiens) (UniProt P11712). Nature of the assay: Cytochrome P450 Family 2 Subfamily C Member 9 (CYP2C9) small molecule antagonists: luciferase reporter qHTS assay (AID 1671198). Further: nearly all actives have a fitted effect of over 50% in size. Further: potency means the concentration at half of the fitted maximal effect. The procedure, abridged: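 CYP2C9 activity was measured with a P450-Glo proluciferin substrate. Enzyme–substrate mix was held with compound for 10 min at room temperature, then NADPH regeneration solution was added for 1 h at 37C. Luciferin product was read as luminescence.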
Sequence of Cytochrome P450 2C9 (Homo sapiens) (P11712 whole entry, looked up): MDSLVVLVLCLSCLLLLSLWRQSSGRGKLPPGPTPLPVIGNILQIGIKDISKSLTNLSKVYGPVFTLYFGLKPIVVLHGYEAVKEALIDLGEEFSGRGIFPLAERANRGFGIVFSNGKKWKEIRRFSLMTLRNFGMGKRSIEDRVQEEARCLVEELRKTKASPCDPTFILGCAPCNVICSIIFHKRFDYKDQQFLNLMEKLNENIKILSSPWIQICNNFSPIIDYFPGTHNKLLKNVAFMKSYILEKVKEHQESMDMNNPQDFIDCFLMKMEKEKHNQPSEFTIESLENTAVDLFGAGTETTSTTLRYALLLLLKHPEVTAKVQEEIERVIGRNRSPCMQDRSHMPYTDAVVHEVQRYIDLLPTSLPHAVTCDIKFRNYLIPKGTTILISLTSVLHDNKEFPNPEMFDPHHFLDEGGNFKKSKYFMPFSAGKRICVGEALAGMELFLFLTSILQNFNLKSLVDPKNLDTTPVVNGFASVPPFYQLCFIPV

Assay [3] deals with Cytochrome P450 1A2 (Homo sapiens) (UniProt P05177). The assay can be described thus: Cytochrome P450 Family 1 Subfamily A Member 2 (CYP1A2) small molecule antagonists: luciferase reporter qHTS assay (AID 1671199). Further: nearly all actives have a fitted effect of over 50% in size. Further: potency means the concentration at half of the fitted maximal effect. The procedure, abridged: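 Compounds were incubated with CYP1A2 and a luminogenic proluciferin substrate for 10 min at room temperature before the reaction was started with NADPH regeneration solution. After 1 h, detection reagent was added and light output, proportional to CYP activity, was recorded.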
Sequence of Cytochrome P450 1A2 (Homo sapiens) (P05177 whole entry, looked up): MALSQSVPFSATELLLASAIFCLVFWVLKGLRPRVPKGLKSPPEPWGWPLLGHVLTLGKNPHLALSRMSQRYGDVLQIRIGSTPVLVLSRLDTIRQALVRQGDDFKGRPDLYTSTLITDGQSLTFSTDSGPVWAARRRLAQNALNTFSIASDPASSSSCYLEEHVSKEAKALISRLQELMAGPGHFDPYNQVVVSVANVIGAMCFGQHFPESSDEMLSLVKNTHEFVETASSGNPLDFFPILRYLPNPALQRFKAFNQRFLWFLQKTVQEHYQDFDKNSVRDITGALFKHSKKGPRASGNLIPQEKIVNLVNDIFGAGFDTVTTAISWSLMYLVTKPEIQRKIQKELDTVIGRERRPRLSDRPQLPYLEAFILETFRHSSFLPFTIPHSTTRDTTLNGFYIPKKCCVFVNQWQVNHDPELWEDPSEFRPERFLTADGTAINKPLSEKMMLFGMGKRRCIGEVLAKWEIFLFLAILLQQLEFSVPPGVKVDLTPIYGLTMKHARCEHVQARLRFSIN

In assay [4] the target is Voltage-gated inwardly rectifying potassium channel KCNH2 (Homo sapiens) (UniProt Q12809). Nature of the assay: Human Ether-a-go-go-Related Gene (hERG) channel small molecule antagonists: fluorescence cell-based qHTS assay (AID 1671200).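 Further: hERG-expressing U2OS cells given a thallium stimulus after FluxOR II dye loading; series mostly up to about 77 µM; nearly all actives have a fitted effect of over 50% in size.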 The procedure, abridged: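 Read-out: thallium influx as a surrogate for potassium, tracked as fluorescence (480 nm ex/540 nm em) every second for 2 min after Stimulus Buffer addition in dye-loaded hERG-U2OS cells.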
Sequence of Voltage-gated inwardly rectifying potassium channel KCNH2 (Homo sapiens) (Q12809 whole entry, looked up): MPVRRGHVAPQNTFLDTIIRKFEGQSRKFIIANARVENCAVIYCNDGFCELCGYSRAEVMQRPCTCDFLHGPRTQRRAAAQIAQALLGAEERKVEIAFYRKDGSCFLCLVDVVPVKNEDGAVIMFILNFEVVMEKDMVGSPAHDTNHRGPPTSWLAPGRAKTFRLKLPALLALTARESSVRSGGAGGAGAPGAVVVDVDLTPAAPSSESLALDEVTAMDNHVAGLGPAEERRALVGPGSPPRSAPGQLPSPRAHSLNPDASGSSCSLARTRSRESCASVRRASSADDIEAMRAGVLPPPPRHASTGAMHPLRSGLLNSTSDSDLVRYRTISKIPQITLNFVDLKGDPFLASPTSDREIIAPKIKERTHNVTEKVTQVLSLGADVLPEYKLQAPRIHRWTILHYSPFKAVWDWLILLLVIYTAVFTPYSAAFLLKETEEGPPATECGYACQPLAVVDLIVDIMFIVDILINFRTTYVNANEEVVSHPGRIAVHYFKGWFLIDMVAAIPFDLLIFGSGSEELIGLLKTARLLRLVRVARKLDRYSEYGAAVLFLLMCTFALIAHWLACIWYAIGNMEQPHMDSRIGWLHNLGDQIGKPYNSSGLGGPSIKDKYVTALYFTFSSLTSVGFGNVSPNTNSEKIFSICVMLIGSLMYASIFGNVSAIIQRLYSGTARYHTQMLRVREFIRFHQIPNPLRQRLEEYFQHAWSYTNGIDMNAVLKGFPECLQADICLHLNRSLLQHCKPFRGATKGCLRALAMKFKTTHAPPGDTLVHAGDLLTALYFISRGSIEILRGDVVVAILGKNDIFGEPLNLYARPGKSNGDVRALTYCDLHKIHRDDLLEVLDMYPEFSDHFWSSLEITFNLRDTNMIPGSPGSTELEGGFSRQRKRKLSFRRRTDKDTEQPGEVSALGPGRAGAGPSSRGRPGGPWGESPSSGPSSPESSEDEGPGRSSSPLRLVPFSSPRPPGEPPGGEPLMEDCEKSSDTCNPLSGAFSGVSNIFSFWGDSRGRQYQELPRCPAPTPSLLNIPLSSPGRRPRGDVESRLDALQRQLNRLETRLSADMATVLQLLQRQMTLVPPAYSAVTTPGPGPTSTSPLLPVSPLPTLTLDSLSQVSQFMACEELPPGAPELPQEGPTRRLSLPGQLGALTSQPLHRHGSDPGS

In assay [5] the target is Cytochrome P450 3A4 (Homo sapiens) (UniProt P08684). Nature of the assay: Cytochrome P450 Family 3 Subfamily A Member 4 (CYP3A4) small molecule antagonists: luciferase reporter qHTS assay (AID 1671201). Further: nearly all actives have a fitted effect of over 50% in size. Further: potency means the concentration at half of the fitted maximal effect. The procedure, abridged:
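Luminescent readout (RLU) proportional to CYP3A4 activity, from luciferin generated off a proluciferin substrate. Enzyme–substrate mix plus compound 10 min at room temp, NADPH regeneration 1 h, detection reagent 20 min.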

Inconclusive results are not listed. Calls of active or inactive are those of the source. The call rests on the fitted dose curve; in most records, active means well fitted curve in the direction sought with a large enough effect in the repeat runs; inconclusive means weak or mixed curves; inactive means no such curve, though single readings can be large; an effect the other way counts as inactive or inconclusive.

Sequence of Cytochrome P450 3A4 (Homo sapiens) (P08684 whole entry, looked up): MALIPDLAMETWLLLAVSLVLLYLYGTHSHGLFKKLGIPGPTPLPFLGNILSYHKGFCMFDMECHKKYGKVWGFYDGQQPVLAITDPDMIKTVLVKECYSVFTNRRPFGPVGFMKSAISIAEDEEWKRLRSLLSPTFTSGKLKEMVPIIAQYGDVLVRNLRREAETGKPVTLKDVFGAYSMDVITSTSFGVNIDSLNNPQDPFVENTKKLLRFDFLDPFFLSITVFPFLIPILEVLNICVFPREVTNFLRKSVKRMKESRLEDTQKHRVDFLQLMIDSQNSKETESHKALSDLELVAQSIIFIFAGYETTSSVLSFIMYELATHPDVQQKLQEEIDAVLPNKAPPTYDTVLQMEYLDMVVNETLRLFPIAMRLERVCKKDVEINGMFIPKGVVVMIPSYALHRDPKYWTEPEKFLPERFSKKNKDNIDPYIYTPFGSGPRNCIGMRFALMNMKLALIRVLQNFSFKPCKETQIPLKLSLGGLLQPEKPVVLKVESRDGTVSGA

With `CCOc1ccc(NS(=O)(=O)c2ccc(N)cc2)nn1`, in assay [1], the Potency was 30.9 µM (active). Further, the Potency entry in assay [2], in assay [3], in assay [4] and in assay [5] was “inactive” in each case.
`CC1=NN(c2cc(Cl)c(S(=O)(=O)O)cc2Cl)C(=O)C1N=Nc1ccc(S(=O)(=O)O)cc1` (stereo not drawn): the Potency entry in assay [1], in assay [2], in assay [3], in assay [4] and in assay [5] was “inactive” in each case.
Turning to `CCCCNC(=S)NCCCC`, the Potency in assay [1] is 79.6 µM (active); in assay [2], 71 µM (active); in assay [3], 44.8 µM (active); in assay [5], 31.7 µM (active). Moreover, in assay [4], the Potency result is “inactive”.
For the compound `O=C1CCCc2ccccc21`, the Potency result in assay [1], in assay [2], in assay [4] and in assay [5] was “inactive” in each case. Moreover, the Potency in assay [3] is 36 µM (active).
On to `COc1cc2c(cc1N)oc1ccccc12`, for which the Potency was 4.57 µM (active) in assay [1] and 0.513 µM (active) in assay [3]. In assay [4], the Potency entry is “inactive”.
For `CC(=O)OC(C)OC(C)=O`, the Potency entry in assay [1], in assay [2], in assay [4] and in assay [5] was “inactive” throughout.
Consider `CC1(C)O[C@@H]2C[C@H]3[C@@H]4CCC5=CC(=O)CC[C@]5(C)[C@@]4(F)[C@@H](O)C[C@]3(C)[C@]2(C(=O)CCl)O1`, for which, in assay [1], the Potency was 34.7 µM (active). The Potency entry in assay [3] and in assay [4] was “inactive” in each case.
Turning to `C=CC(C)(O)CC/C=C(\C)CCC=C(C)C` (stereo not drawn), the figures for the Potency in assay [1] and in assay [3] were 17.8 µM (active) and 31.7 µM (active), respectively.
Take `O=CCCc1ccccc1`: the Potency was 25.2 µM (active) in assay [1] and 35.6 µM (active) in assay [2]. Moreover, the Potency result in assay [4] was “inactive”.
As for `CCc1nnc(NS(=O)(=O)c2ccc(N)cc2)s1`, the Potency result in assay [1], in assay [3] and in assay [4] was “inactive” in each case.
On to `CC/C=C\CCOC(=O)C(C)C`, for which the Potency entry in assay [1], in assay [3] and in assay [4] was “inactive” throughout.
In the case of `CCCCCOc1ccc(C2SC(=O)NC2=O)cc1OCC` (stereo not drawn), the Potency entry in assay [1] and in assay [4] was “inactive” each time. Besides, in assay [2], the Potency is 9.77 µM (active).
For the compound `Nc1cccc(S(=O)(=O)O)c1`, the Potency entry in assay [1], in assay [3], in assay [4] and in assay [5] was “inactive” each time.
